Test results taken from the supplement of paper PMC11732987, “Enantioselective OTUD7B fragment discovery through chemoproteomics screening and high-throughput optimisation” (Communications Chemistry, 2025).

How the values were obtained:
Test in all cases: log2 ratio of Biotin-Ahx-Ub-VS probe labelling (fragment/DMSO); higher = less target engagement (more negative = stronger competition), active = hit call of the paper (q ≤ 0.05, log2 ratio ≤ -1)
Settings in all cases: compound concentration: 200 uM; treatment time: 3 h
[1] = target: USP34 (UniProt Q70CQ2)
Sequence of USP34 (Q70CQ2 whole entry, the tested form may be a part): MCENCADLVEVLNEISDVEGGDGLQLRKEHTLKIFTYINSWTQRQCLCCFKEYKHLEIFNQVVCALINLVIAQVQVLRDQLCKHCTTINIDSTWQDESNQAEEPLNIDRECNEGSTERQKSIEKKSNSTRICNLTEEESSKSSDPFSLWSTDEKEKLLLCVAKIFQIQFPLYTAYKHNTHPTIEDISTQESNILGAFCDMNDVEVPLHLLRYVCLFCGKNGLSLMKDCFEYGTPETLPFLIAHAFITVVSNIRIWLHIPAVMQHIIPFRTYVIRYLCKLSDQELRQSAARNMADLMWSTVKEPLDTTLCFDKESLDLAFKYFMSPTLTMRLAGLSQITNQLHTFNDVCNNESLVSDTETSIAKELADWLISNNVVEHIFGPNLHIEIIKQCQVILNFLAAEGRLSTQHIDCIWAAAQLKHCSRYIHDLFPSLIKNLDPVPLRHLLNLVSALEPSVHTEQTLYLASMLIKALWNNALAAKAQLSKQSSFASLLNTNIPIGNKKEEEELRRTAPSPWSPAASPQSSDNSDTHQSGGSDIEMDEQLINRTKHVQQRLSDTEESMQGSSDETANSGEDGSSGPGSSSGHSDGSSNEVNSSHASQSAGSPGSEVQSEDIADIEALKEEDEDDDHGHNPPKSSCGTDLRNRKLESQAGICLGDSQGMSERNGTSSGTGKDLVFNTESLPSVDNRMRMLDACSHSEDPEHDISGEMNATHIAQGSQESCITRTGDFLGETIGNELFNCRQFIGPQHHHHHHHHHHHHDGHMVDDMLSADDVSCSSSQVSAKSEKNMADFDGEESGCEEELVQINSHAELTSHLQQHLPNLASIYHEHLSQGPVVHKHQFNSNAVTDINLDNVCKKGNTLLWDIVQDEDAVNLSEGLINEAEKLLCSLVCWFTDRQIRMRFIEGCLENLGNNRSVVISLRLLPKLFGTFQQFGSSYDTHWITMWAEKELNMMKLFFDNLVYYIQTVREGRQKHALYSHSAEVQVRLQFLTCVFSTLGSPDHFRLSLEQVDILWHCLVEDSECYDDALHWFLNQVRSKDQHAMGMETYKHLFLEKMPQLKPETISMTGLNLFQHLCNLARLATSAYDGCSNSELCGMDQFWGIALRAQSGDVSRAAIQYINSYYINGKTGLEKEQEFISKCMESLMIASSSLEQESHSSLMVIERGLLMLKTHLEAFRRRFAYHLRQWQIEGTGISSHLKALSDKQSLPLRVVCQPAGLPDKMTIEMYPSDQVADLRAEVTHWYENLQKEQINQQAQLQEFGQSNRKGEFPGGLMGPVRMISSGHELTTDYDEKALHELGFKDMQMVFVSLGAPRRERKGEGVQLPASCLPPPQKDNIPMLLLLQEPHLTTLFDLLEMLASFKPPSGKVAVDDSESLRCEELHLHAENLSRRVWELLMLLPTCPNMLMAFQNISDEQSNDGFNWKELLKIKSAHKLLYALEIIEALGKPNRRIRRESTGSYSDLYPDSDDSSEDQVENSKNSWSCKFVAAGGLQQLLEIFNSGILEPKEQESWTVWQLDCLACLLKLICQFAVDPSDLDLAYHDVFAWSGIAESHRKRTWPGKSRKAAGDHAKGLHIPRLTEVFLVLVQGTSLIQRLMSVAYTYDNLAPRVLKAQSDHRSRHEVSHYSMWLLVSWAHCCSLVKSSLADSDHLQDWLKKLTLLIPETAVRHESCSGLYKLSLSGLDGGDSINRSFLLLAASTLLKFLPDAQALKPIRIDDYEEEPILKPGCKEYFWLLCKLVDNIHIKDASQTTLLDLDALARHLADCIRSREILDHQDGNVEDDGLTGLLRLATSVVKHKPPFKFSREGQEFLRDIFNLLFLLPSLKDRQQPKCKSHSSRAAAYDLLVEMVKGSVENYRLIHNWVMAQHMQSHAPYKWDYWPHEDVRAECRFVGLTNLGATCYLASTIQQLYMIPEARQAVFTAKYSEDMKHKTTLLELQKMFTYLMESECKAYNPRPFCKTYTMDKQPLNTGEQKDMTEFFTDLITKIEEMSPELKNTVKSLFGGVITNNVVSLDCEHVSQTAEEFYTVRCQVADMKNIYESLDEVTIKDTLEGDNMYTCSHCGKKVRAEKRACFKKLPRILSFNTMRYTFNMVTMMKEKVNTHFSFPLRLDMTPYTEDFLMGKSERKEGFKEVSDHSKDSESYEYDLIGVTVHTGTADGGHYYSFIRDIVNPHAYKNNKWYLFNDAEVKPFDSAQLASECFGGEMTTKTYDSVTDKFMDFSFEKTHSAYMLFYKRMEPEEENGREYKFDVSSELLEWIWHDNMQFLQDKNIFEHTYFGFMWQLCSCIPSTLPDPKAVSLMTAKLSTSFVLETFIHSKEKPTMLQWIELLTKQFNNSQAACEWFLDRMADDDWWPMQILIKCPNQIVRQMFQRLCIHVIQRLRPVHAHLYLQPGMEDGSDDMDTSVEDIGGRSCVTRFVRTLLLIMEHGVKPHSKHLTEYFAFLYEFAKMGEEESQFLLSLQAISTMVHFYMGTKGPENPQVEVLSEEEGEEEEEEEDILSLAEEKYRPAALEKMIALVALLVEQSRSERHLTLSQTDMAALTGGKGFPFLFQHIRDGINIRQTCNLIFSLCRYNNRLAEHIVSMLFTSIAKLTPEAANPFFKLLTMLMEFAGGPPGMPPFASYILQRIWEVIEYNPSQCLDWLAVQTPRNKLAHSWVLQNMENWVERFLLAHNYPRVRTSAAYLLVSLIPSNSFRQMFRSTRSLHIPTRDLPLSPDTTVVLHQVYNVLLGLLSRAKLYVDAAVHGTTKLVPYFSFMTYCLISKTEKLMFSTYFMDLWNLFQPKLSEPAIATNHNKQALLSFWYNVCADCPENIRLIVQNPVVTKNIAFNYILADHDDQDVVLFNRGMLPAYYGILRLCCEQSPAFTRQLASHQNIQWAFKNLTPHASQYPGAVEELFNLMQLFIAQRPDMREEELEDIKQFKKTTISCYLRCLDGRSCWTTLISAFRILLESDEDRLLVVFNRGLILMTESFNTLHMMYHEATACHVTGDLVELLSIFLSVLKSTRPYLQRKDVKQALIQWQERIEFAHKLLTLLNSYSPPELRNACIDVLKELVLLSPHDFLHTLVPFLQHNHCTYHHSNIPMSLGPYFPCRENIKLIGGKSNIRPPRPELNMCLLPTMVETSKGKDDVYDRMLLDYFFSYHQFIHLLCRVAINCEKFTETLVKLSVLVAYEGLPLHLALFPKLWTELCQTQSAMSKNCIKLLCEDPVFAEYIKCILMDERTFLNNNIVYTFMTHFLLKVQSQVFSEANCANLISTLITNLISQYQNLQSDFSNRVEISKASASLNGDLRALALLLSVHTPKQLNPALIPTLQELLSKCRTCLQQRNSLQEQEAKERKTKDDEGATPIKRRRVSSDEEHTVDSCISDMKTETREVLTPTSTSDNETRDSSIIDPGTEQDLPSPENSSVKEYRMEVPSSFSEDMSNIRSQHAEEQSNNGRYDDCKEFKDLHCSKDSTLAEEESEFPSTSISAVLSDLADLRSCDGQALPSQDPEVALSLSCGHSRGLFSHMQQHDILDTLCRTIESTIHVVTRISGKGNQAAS
In short: (§1)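 Labelled DUBs were enriched with NeutrAvidin, digested with LysC and trypsin, and run by diaPASEF LC-MS/MS. The labelling used Biotin-Ahx-Ub-VS at 0.5 µM final for 1 h on HEK293T lysate (495 µg per sample) previously treated in triplicate with fragment at 200 µM or vehicle for 3 h. Values are average log2 fragment/vehicle ratios by unpaired t-test on global-median-normalised Spectronaut quantities of proteins with ≥2 unique peptides.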

[2] = target: T1, USP36 (UniProt Q9P275)
T1 sequence (whole entry): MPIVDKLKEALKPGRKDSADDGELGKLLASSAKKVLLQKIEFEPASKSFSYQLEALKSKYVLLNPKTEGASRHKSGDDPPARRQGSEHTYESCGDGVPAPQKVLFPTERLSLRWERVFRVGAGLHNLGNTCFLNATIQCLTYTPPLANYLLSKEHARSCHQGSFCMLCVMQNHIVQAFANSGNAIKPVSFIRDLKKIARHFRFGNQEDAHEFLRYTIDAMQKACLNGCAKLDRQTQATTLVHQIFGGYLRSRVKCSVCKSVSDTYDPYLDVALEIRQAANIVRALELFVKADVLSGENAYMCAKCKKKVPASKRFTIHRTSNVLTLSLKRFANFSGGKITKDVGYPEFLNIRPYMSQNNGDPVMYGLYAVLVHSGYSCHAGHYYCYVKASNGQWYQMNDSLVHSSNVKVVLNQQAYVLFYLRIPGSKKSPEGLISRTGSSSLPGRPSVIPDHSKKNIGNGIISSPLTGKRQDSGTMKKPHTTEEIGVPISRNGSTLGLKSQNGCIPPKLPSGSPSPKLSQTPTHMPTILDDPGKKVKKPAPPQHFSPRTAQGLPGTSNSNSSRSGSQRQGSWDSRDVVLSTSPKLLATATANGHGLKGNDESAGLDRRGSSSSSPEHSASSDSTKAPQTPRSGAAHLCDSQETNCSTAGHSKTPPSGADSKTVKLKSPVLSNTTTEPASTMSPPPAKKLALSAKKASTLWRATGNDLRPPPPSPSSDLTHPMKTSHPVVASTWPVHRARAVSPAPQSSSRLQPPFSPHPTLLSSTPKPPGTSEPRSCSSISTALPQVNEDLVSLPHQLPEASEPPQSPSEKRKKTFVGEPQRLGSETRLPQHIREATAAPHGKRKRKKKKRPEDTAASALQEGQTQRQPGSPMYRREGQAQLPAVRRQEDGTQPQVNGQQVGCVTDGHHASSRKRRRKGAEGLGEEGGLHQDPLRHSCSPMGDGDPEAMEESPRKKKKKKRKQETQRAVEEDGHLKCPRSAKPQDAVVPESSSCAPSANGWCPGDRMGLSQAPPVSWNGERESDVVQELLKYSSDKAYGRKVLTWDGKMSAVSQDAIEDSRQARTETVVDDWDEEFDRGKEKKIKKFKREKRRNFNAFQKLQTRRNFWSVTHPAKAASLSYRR
In short: as §1

[3] = target: T2, USP38 (UniProt Q8NB14)
T2 sequence (whole entry): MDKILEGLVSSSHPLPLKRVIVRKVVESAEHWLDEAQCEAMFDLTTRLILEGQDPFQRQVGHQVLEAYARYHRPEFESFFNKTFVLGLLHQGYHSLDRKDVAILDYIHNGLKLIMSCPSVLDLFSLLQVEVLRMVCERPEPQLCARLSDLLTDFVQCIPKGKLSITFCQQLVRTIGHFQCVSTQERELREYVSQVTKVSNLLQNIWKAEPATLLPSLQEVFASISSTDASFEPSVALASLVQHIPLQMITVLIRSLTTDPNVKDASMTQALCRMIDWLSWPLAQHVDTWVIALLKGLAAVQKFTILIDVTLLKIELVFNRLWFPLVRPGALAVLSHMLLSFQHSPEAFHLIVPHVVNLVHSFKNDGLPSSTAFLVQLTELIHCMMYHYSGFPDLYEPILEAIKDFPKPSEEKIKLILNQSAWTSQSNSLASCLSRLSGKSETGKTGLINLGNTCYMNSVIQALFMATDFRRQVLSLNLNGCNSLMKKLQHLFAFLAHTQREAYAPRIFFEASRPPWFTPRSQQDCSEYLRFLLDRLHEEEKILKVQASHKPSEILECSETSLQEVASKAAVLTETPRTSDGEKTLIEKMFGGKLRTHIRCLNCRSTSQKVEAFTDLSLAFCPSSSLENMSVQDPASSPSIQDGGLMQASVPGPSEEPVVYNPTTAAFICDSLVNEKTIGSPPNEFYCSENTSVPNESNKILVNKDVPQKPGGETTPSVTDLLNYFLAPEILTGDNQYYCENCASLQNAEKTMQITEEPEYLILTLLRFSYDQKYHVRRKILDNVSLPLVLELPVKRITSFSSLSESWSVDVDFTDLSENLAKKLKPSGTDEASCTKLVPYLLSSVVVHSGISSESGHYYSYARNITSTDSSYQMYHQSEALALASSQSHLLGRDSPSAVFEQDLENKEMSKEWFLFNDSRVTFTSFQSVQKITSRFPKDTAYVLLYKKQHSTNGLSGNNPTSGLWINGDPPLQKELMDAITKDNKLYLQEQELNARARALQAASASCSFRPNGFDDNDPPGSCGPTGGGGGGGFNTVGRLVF
In short: as §1

[4] = target: T3, USP39 (UniProt Q53GS9)
T3 sequence (whole entry): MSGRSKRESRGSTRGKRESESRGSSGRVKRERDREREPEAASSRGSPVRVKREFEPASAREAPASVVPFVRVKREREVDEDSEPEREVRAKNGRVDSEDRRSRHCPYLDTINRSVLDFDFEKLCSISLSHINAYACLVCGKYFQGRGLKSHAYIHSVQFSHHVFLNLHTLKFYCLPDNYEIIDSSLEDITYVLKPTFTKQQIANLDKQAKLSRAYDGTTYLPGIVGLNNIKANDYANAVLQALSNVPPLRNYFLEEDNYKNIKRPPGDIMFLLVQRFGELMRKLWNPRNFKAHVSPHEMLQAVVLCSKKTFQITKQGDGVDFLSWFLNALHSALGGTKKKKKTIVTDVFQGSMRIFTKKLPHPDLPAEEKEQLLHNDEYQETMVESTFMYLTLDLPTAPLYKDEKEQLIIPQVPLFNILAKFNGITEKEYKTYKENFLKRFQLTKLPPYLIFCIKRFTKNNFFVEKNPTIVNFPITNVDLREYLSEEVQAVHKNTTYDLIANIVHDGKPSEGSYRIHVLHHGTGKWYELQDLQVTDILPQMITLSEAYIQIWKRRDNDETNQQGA
In short: as §1

[5] = target: T4, USP4 (UniProt Q13107)
T4 sequence (whole entry): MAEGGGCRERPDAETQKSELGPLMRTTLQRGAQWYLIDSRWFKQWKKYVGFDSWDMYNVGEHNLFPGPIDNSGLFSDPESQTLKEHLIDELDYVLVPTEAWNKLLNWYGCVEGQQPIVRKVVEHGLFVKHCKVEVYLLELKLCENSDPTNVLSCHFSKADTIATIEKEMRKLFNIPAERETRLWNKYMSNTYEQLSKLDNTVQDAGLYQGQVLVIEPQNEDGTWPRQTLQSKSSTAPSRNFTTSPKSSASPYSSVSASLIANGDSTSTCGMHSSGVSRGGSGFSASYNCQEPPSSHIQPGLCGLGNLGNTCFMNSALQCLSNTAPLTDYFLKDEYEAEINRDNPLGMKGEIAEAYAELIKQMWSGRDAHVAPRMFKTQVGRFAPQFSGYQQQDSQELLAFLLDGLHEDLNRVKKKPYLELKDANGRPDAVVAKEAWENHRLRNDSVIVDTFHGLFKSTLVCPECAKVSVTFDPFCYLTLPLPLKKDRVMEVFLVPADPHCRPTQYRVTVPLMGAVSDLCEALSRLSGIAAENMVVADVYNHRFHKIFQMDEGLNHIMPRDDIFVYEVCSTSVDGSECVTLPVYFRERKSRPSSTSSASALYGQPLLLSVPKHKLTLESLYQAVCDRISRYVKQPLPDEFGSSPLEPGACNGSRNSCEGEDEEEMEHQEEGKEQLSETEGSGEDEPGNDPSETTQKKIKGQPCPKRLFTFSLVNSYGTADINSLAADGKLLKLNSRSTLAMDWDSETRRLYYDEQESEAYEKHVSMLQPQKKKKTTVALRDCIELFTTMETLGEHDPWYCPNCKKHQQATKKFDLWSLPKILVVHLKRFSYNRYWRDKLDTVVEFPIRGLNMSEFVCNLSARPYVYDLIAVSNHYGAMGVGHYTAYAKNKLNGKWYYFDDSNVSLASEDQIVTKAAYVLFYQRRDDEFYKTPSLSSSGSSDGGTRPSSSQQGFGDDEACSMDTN
In short: as §1

Measured: log2 ratio of Biotin-Ahx-Ub-VS probe labelling

Cc1ccn2cc(CNC(=O)CCl)nc2c1.Cl
inactive: [1] -0.192 | [2] -0.029 | [3] -0.0421 | [4] 0.0111 | [5] 0.0609
